# Shown are actives, neighbours in structure and some others; about 3.8% of the full set was active somewhere.
# TGFb inhibitor: inhibitors of TGF-b signaling | HepG2 CAGA-GFP TGF-b/SMAD3 reporter, GFP fluorescence, 18 h; TGF-beta stimulated, 500 pg/mL final | Potency, µM (series often up to 46.1 µM), for inactives: at the highest dose activity, negative = inhibition, actives largely listed as inhibitors | actives 1.2% (n = 410,000) | AID 588855; note: % is set by controls: 0 for no effect and ±100 for the full control effect; nearly all actives have a fitted effect of over 65% in size
#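 Using HEPG2 CAGA-GFP reporter cells at 1000 cells/well, we pinned test compounds, stimulated with recombinant TGF-beta (500 pg/mL final) and measured total well GFP after 18 h.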
# ATXN viability: viability counter-screen for ATXN expression inhibitors; S2 cells (HEK-293 line with an ATXN2-luciferase reporter) viability, CellTiter-Fluor protease fluorescence, 24 h; Potency, µM (doses to about 56.7 µM), most hits filed as cytotoxic; actives 0.49% (n = 400,000); AID 651635; note: nearly all actives have a fitted effect of over 40% in size
# HepG2 viability: HepG2 cytotoxicity, counter-screen for TGF-b inhibitors. actives 0.76% (n = 410,000). HepG2 CAGA-GFP viability, ATP luminescence, 18 h. Potency, µM (highest dose often 46.1 µM), for the others: top-dose activity change, negative = cytotoxicity, actives largely listed as cytotoxic
#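 HepG2 CAGA-GFP cells (1000/well, DMEM with 1% FBS) received compound, then TGF-beta at 500 pg/mL final, and were incubated 18 hours at 37 degrees C. Viability was read by CellTiter-Glo luminescence. Media-only wells were set as complete cell-killing and DMSO as no toxicity.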
# Nrf2 inh: blocks Nrf2 signaling | Potency, µM (doses to about 46 µM), for inactives: at the top dose activity change, negative = inhibition, hits mostly inhibitors | AID 504444 | actives 2.1% (n = 360,000) | A549 ARE-Fluc reporter, luciferase luminescence, 18-24 h; note: % is set by controls: 0 for no effect and ±100 for the full control effect; nearly all actives have a fitted effect of over 60% in size
#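 A549 ARE_Fluc cells (5000/well, 5% FBS OPTI-MEM) pre-incubated 2 h, then treated with compounds 18-24 h at 37C/5% CO2 in concentration-response. CellTiter-Fluor viability read first; BugLite luciferase luminescence after 15 min at room temperature gives Nrf2 activity.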
# ATXN2 expr inh: reduces ATXN2 reporter expression in HEK-293 cells | Potency, µM (top dose mostly 57 µM), inactives show top-dose activity change, negative = inhibition, actives largely listed as inhibitors | AID 1745845 | HEK-293 ATXN2-luciferase reporter, luminescence, 24 h | actives 0.72% (n = 360,000); note: % is set by controls: 0 for no effect and ±100 for the full control effect; nearly all actives have a fitted effect of over 55% in size
#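 qHTS (up to 57 uM final) was run with 24 h compound exposure of reporter cells at 37 °C. Each well was multiplexed: SteadyGlo luminescence measured ATXN2-luciferase expression after a fluorogenic Gly-Phe-AFC viability readout (25 uM final).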
# A549 viability: counter-screen for Nrf2 inhibitors: cytotoxicity in A549 cells | A549 ARE-Fluc cells, CellTiter-Fluor viability, 18-24 h | Potency, µM (doses to about 46 µM), for the others: at the highest dose activity change, negative = cytotoxicity, hits mostly inhibitors | AID 504648 | actives 0.16% (n = 390,000); note: % is set by controls: 0 for no effect and ±100 for the full control effect
#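 A549 ARE_Fluc cells in 5% FBS OPTI-MEM were exposed to compounds in concentration-response for 18-24 h at 37 deg C. Viability was read by CellTiter-Fluor fluorescence (Ex 405/Em 525) after 30 min, before the luciferase read.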
# * = called active by the depositor; i = inactive; u = inconclusive; x = no result given; ! = a repeat was not active; [ ] = dose if it differs, or a comment. Calls come from the whole dose curve; as a rule, active = well fitted curve in the direction sought with a large enough effect; inconclusive = small, poorly fitted or top-dose-only effect, or another doubt; inactive = no such curve, though single readings can be large; an effect the other way counts as inactive or inconclusive. Potency is the fitted concentration of half-maximal effect.
SMILES,TGFb inhibitor,ATXN viability,HepG2 viability,Nrf2 inh,ATXN2 expr inh,A549 viability
Cc1c(Cl)cccc1NC(=O)N1CCCN(c2nc(-c3ccccc3)ns2)CC1,-22%,i,7%,21µM*,u,-2%
COc1ccc(-c2ccc3c(c2)c(Sc2ccccc2)c(-c2ccccc2)n3C)cc1,x,i,x,x,-1%,x
CCOC(=O)N1CCN(C(=O)C2CCCN(S(=O)(=O)c3cc(C)ccc3OC)C2)CC1 (stereo unspecified),4%,i,4%,u,-6%,-3%
CO[C@@]12[C@H](COC(N)=O)C3=C(C(=O)C(C)=C(N)C3=O)N1C[C@@H]1N[C@@H]12,-4%,u,0%,u,1.7µM*!,-11%
Cc1ccc(CNC(=O)CNC(=S)N(Cc2ccccc2)Cc2cccnc2)cc1,-9%,i,-7%,4%,-9%,0%
CC1=C(C(=O)OCc2ccc3c(c2)OCO3)C(c2ccc(O)c([N+](=O)[O-])c2)NC(=O)N1 (stereo unspecified),-1%,i,10%,u,-7%[11.3 µM],-9%
COc1cc(/C=N/NC(=O)c2ccc(Cn3cc([N+](=O)[O-])cn3)o2)cc(Br)c1O,16µM*,i,-82%,23%,-3%,-8%
O=C(Nc1nccs1)[C@@H]1CC=C[C@@H]2CCN(Cc3ccc(Cl)c(Cl)c3)C(=O)[C@@H]21,-23%,x,-22%,x,x,x
CCOC(=O)c1ccc(N2C(=O)c3n[nH]c(-c4ccco4)c3C2c2ccc(C(=O)OC)cc2)cc1 (stereo unspecified),u,u,-39%,u,u,-20%
Cc1ccccc1C(=O)NNC(=S)NC(=O)c1ccc(Cl)cc1Cl,u,i,-16%,23µM*,-9%,u
CC(C)Oc1ccc(CNS(=O)(=O)c2csc(C(N)=O)c2)cc1,u,u,-7%,15µM*,0%,3%
COc1ccc(-n2ncc3c(NC4CCCC4)ncnc32)cc1,32%,i,-19%,x,-10%,-1%
COc1ccc(-c2noc(-c3ccc(N4CCC(C)CC4)c([N+](=O)[O-])c3)n2)cc1OC,4%,i,-6%,21µM*,5%,-17%
O=C(O)c1ccccc1OC1=NS(=O)(=O)c2ccccc21,x,x,x,14%,x,-2%
CCOC(=O)Cn1ccc(-c2ccccc2)c(C#N)c1=O,3%,i,1%,11%,4%[11.3 µM],7%
Cc1ccc(CS(=O)(=O)c2ncc(Cl)c(C(=O)Nc3nc4ccc(C)cc4s3)n2)cc1,-28%,x,-51%,u,u,u
Cc1ccc(C(=O)Nc2nnc(-c3ccco3)o2)cc1,0%,i,-21%,3%,u,13%
COc1cc(/C=C/[N+](=O)[O-])ccc1OCc1cccc(C(=O)O)c1,u,u,-40%,u,28µM*,2%
COc1ccccc1NC(=O)CN1CCCCCC1,-24%,i,2%,3%,-2%,0%
Cc1ccc(Cl)cc1-c1cc(C(=O)NCc2cc(C(F)(F)F)cc(C(F)(F)F)c2)[nH]n1,11µM*,u,-50%,x,u,x
C#CCOCC1CN(C)C(=O)O1 (stereo unspecified),u,i,-3%,x,x,x
CSc1ccc(C(O)c2ncc(-c3ccccc3F)[nH]2)cc1 (stereo unspecified),-4%,i,-29%,x,0%,x
CCOC(=O)N1C(=O)[C@](c2ccc(Cl)cc2)(C(C)C)N1C(=O)OCC,u,u,10µM*,9%,u,6%
CCOC(=O)C1=C(CN2CCN(c3ccccc3F)CC2)NC(=O)NC1c1ccc(OC)cc1 (stereo unspecified),8%,x,5%,18µM*,x,-21%
Cc1c(NC(=O)Cn2[nH]c(=O)c3ccccc3c2=O)c(=O)n(-c2ccccc2)n1C,-2%,i,26%,x,-2%,-2%
